Data on eight compounds can be found in PubChem BioAssay (NCI).

Compounds without any hit were thinned out: in the full panel of roughly 83,000, 20% have a hit.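 In brief: 96-well plates, 48 h treatment, single concentration, percent growth endpoint.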 A number with no mark means an inactive call. Calls of active or inactive are those of the source. How the source made its calls: active means growth percent below 10; inactive means the rest.

What all share (assay): NCI-60 one-dose screen, 48 h (100 = growth as untreated, 0 = no growth, -100 = all killed)
Common to all, as to conditions: 10 µM

Assay [1] deals with K-562 leukemia.
For assay [2], the system named is MALME-3M melanoma.
The test system of assay [3] is MDA-MB-231 breast.
Assay [4] concerns RXF 393 renal.
Assay [5] relates to SF-268 CNS.
Assay [6] relates to SF-295 CNS.
Assay [7] has as its system SF-539 CNS.
Assay [8] concerns UACC-257 melanoma.
Assay [9] relates to M14 melanoma.
Assay [10] concerns HCT-15 colon.
For assay [11], the system named is HT29 colon.
Assay [12] has as its system SNB-75 CNS.
For assay [13], the system named is SNB-19 CNS.
Assay [14] relates to U251 CNS.
Assay [15] deals with PC-3 prostate.
Assay [16] has as its system SK-MEL-5 melanoma.
Assay [17] relates to UACC-62 melanoma.
In assay [18] the test system is LOX IMVI melanoma.
Assay [19] has as its system SK-MEL-28 melanoma.
The subject of assay [20] is SK-MEL-2 melanoma.

Turning to `O=C1/C(=C\c2ccc(Cl)cc2)CN(C(=O)c2ccccc2)C/C1=C\c1ccc(Cl)cc1`, the growth in assay [1] was 4.94% (active); in [2], 64.8%; in assay [3], 25%; in assay [4] it was -22.5% (active); in assay [5], 26.9%; in assay [6] it was 1.64% (active). Moreover, the growth was 61.4% in assay [7]; 67.5% in assay [8]; 2.03% (active) in assay [9]; 10.4% in [10]; -84.9% (active) in assay [11]; 51.4% in assay [12]. The growth in assay [13] was 68.2%; in [14], -74% (active); in assay [15] it was 25.8%; in assay [16], 66.8%; in assay [17], 34.6%; in [18] it was -51.8% (active). In addition, the growth was 59.7% in assay [19] and 87.1% in assay [20].

For the compound `COc1ccc2c(c1)O/C(=C\c1ccc([N+](=O)[O-])s1)C2=O`, the growth in assay [1] is -1.48% (active); in [2] it was 80%; in assay [3], 37.4%; in assay [4] it was -17.3% (active); in assay [5], -9.02% (active); in assay [6], 69%. Moreover, the growth in [7] is 34.5%; in assay [8], 64.4%; in assay [9], 30.3%; in assay [10], 0.318% (active); in assay [11], -12.3% (active); in [12], 55.5%. Besides, the growth in assay [13] is 67.3%; in [14] it was 14.7%; in assay [15], 14%; in assay [16], 60%; in assay [17], 30.6%; in [18] it was 15.7%. The growth is 81.4% in [19] and 55.3% in [20].

As for `Cc1cccc2c1O/C(=C\c1ccc([N+](=O)[O-])o1)C2=O`, the growth is -44.2% (active) in assay [1]; -32.4% (active) in [2]; -47.3% (active) in assay [3]; -80.8% (active) in [4]; -39.8% (active) in assay [5]; 31.1% in assay [6]. In addition, the growth in assay [7] is -59.2% (active); in [8], -65% (active); in assay [9], -54.1% (active); in assay [10] it was -55.2% (active); in assay [11], -67.4% (active); in [12], 65%. Also, the growth in assay [13] is 44.2%; in assay [14], -19.7% (active); in [15], -36.3% (active); in assay [16], -83.5% (active); in [17], -58.9% (active); in assay [18], -83.6% (active). Besides, the growth in assay [19] was -56.6% (active); in [20], -62.8% (active).

On to `COc1cccc(-c2cc(-c3cccc(NS(C)(=O)=O)c3)nc(N)c2C#N)c1O`, for which the growth in assay [1] was 17.1%; in assay [2], -5.49% (active); in assay [3], 53.7%; in [4], 29.3%; in [5], 42.6%; in assay [6], -1.4% (active). The growth in [7] is 3.03% (active); in assay [8], 79.8%; in assay [9] it was 41.3%; in assay [10], 26.7%; in [11] it was 12.6%; in assay [12] it was -16.4% (active). Further, the growth was 42.3% in assay [13]; 30.9% in assay [14]; 16.6% in assay [15]; 11.9% in [16]; 52.9% in [17]; 46.6% in [18]. Moreover, the growth in assay [19] was 76.7%; in assay [20], 69%.

Take `COc1cc2cc3c(nc2cc1OC)CCN3Cc1ccc(NC(=O)Nc2ccc(F)cc2F)cc1`: the growth in [1] was 61.5%; in assay [2], 93.2%; in assay [3] it was 89%; in [4], 88.6%; in assay [5], 94.9%; in assay [6], 76.9%. Also, the growth is 97.8% in [7]; 77.3% in assay [8]; 81.8% in assay [9]; 78.8% in [10]; 103% in assay [11]; 86.4% in [12]. In addition, the growth was 76.8% in assay [13]; 91.8% in [14]; 68.8% in [15]; 86.1% in assay [16]; 69% in [17]; 88.6% in [18]. In addition, the growth was 95.7% in [19] and 88.2% in assay [20].

Turning to `COc1ccc(OC)c2c1C(=O)CC2C` (stereo not given), the growth in [1] was 116%; in [2], 87%; in assay [3] it was 100%; in [4], 98.3%; in assay [5], 94.2%; in [6], 98%. Further, the growth in assay [7] was 101%; in [8], 107%; in [9] it was 112%; in [10] it was 110%; in assay [11], 108%; in assay [12], 93%. Also, the growth in assay [13] is 99.6%; in [14], 100%; in [15], 97.5%; in assay [16], 94.4%; in [17] it was 96.4%; in assay [18], 100%. The growth in assay [19] was 101%; in [20], 121%.

Regarding `CCOC(=O)N1C=CC2C=CC1C1C=CC=CC2N1C(=O)OCC` (stereo not given), the growth was 47.8% in assay [1]; 94.8% in [2]; 87% in [3]; 86.8% in [4]; 101% in assay [5]; 116% in assay [6]. In addition, the growth in assay [7] was 81.2%; in assay [8], 87.7%; in assay [9] it was 89.5%; in assay [10], 86.2%; in assay [11] it was 94.8%; in assay [12], 80.4%. The growth in [13] was 94.1%; in [14], 93.5%; in [15], 90.1%; in assay [16] it was 84.1%; in assay [17], 91.6%; in assay [18] it was 102%. Further, the growth in assay [19] was 87.8%; in [20], 90.9%.

With `COc1cc(Cl)cc(-c2nn(-c3cccc(NC(=O)c4ccc(N5CCOCC5)c(C(F)(F)F)c4)c3)cc2-c2ccncc2)c1`, the growth in assay [1] was 4.03% (active); in assay [2], 57.9%; in assay [3], 11.4%; in assay [4], 12.4%; in assay [5] it was 67.3%; in assay [6], 2.6% (active). Also, the growth in [7] was 52.1%; in assay [8], 63.6%; in assay [9] it was 56.7%; in assay [10] it was 17.3%; in assay [11], 21.2%; in assay [12], 34.9%. For the same compound, the growth in [13] was 75.5%; in assay [14], 32.3%; in assay [15], 29.1%; in assay [16], 71.5%; in [17] it was 67.8%; in assay [18], 47.3%. In addition, the growth was 53.2% in assay [19] and 64.9% in [20].
